PRMT1 FP inh = PRMT1 (human) inhibition, primary screen; Q99873; recombinant PRMT1, activity-based probe fluorescence polarization; inhibition, % at 2.79 µM; hit rate 1.3% among 370,000; AID 652257;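 active = inhibition above about 21% made by adding two undisclosed values, limit read from the data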
Target sequence (Q99873 whole entry, looked up): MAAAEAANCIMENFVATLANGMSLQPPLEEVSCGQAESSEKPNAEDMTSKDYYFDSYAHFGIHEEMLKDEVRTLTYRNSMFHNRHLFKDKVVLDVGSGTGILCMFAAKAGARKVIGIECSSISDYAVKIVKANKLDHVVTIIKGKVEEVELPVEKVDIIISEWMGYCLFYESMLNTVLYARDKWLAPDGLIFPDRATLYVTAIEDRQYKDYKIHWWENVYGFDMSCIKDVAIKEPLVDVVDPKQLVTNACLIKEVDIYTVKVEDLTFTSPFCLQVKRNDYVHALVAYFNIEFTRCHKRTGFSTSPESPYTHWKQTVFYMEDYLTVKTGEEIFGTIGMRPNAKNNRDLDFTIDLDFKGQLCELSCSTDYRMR
ABHD5-PLIN5 inh = blocks binding of human ABHD5 to perilipin-5 | Split G. princeps luciferase complementation, luminescence, 4 h | Q00G26+Q8WTS1 | inhibition, % at 4 µM | hit rate 0.78% among 360,000;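 active = inhibition above the mean inhibition across every tested compound plus 3 SD, cut at about 22% in these data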;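 also: 0% = DMSO only wells and the 100% control is not disclosed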
NOD2 RIPK2 PPI = inhibitors of human NOD2-RIPK2 interaction. inhibition, % at 4.98 µM. hit rate 0.38% among 360,000. AID 624267. CHO BLA complementation NOD2-RIPK2, CCF4 ratio. O43353; in the data active = inhibition above about 21%;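 also: 0% = vehicle only and 100% = reference blocker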
TLR4 MyD88 comp = TLR4-MyD88 interaction inhibition in cells; O00206+Q99836; HeLa CL3-4 TLR4/MyD88 BLA complementation, FRET ratio; inhibition, % at 8.4 µM; hit rate 0.18% among 200,000; AID 861; in the data active = inhibition above about 25%;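 also: 0% = vehicle and 100% = reference inhibitor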
TLR9-MyD88 block = TLR9-MyD88 interaction inhibition; Q9NR96+Q99836; CHO BLA complementation TLR9-MyD88, CCF4 FRET ratio; hit rate 0.21% among 340,000; inhibition, % at 4.98 µM; AID 504734;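 active = inhibition above the mean over all tested compounds plus 3 SD, cut at about 21% in these data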;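 also: 0% = DMSO only wells and 100% = clavulanate BLA inhibitor control wells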
Exocytosis inh = lytic granule exocytosis inhibition; hit rate 0.66% among 360,000; inhibition, % at 10 µM; TALL-104 LAMP-1 surface exposure, flow cytometry; cells stimulated with thapsigargin and PMA;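 active = inhibition above about 55%, limit read from the data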
PRMT1 confirm = confirmation of human PRMT1 inhibitors; shares compounds with PRMT1 FP inh; recombinant His-PRMT1, activity-based probe fluorescence polarization; inhibition, % at 2.79 µM; hit rate 42% among 3,300; AID 687036;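 active = mean inhibition across replicates above the hit cutoff derived for the earlier primary screen, cut at about 22% in these data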
An asterisk follows results filed as active; nt = no result shown. Sampled rows, rich in hits. Any-hit rate of the full collection: about 2.6%.

SMILES	PRMT1 FP inh	ABHD5-PLIN5 inh	NOD2 RIPK2 PPI	TLR4 MyD88 comp	TLR9-MyD88 block	Exocytosis inh	PRMT1 confirm
O=C1C2C3C=CC(C3=C3CCCCC3)C2C(=O)N1c1ccccc1 (stereo not given)	43*	9	-14	6	-5	80*	2
CSc1nc(NCCOCCO)c2sc3nc(-c4ccco4)c4c(c3c2n1)CCC4	41*	18	-2	-1	-5	-1	24*
CC(C)C[C@@]12C(=O)N(c3cccc(Cl)c3)C(=O)N1[C@H](c1ccc(Br)cc1)[C@@H]1C(=O)N(C(C)(C)C)C(=O)[C@@H]12	3	-8	-10	nt	1	-5	nt
COc1cc(C(=O)CCN2CCC(c3ccccc3)C2)cc(OC)c1OC (stereo not given)	32*	5	-2	-6	0	15	16
CCN1C(=O)[C@H]2[C@H]3CN=C(SCC(=O)c4ccccc4)N3[C@@](C)(C(=O)OC)[C@H]2C1=O	83*	-25	-2	nt	-7	0	73*
CC(=NNC(=S)N1CC2CCC(CC2)C1)c1ccncn1	27*	-21	0	nt	4	3	2
CC1(C)CC(=O)C2=C(C1)OC(N)=C(C#N)[C@@H]2c1ccccc1[N+](=O)[O-]	44*	-10	4	nt	-3	-3	0
COc1ccccc1C(=O)N1CCN(C(=O)[C@@H](Cc2ccccc2)NC(=O)[C@H]2O[C@@H](n3ccc(N)nc3=O)[C@H](O)[C@@H]2O)CC1	-2	nt	nt	nt	nt	nt	nt
NS(=O)(=O)c1ccc(CCNC2CC(=O)N(CCc3ccccc3)C2=O)cc1 (stereo not given)	34*	7	-7	5	-10	3	-3
C[C@H](O)[C@@H]1CN2CCc3ccc(-c4ccc5c(c4)OCO5)cc3[C@@H]2C[C@@H]1N(C)C(=O)NC1CCCCC1	-5	nt	nt	nt	nt	nt	nt
O=C(CSc1nc2ccccc2c(=O)[nH]1)NC1CCCCC1	-3	nt	nt	nt	nt	nt	nt
O=C(NC1CCCC1)c1cc2nc(-c3ccco3)cc(C(F)(F)F)n2n1	3	3	-4	nt	-8	-8	nt
O=C(O)c1ccc(C(=O)C(=O)c2ccccc2)cc1	7	3	-13	nt	-9	1	nt
O=C1C2C3C=CC(CNS(=O)(=O)c4ccccc4)(O3)C2C(=O)N1c1ccc(Cl)cc1 (stereo not given)	80*	15	-6	-14	-6	26	69*
Cc1ccc(N2C(=O)CC(Sc3ccccc3C(=O)O)C2=O)c([N+](=O)[O-])c1 (stereo not given)	63*	13	1	-16	-4	0	65*
CCN(CC)c1ccc(N=C2C=CC(=O)C=C2NC(C)=O)cc1	54*	-1	-8	nt	nt	2	3
O=C(NNc1c2ccccc2nc2ccccc12)c1ccc(O)cc1O	4	20	-11	-3	-9	2	nt
COCCSc1ccccc1C(=O)Nc1cc(C)on1	26*	-11	-2	-5	2	1	22*
COCC(=O)N(C)CC1CCCN(CCc2ccccc2OC)C1 (stereo not given)	-3	3	-4	nt	-6	3	nt
C[C@@H]1CN([C@H](C)CO)C(=O)CCCn2nncc2CO[C@@H]1CN(C)C(=O)Nc1ccnc(N2CCOCC2)c1	8	4	-5	nt	-1	-6	nt
Cc1cc(C)c2sc(N(CCCN(C)C)C(=O)COc3ccc(Cl)cc3)nc2c1	5	21	18	0	5	34	nt
Cc1cnc(NC(=O)CCCc2nc3ccccc3s2)s1	49*	-6	-11	0	7	-2	21
CCOC(=O)C1CCN(S(=O)(=O)c2cccc3nonc23)CC1	3	-1	2	6	-6	2	nt
NS(=O)(=O)c1ccc(CCNC2CC(=O)N(Cc3ccccc3)C2=O)cc1 (stereo not given)	63*	12	-8	-8	4	-2	9
CC(NC(=O)COC(=O)CN1C(=O)NC2(CCCC2)C1=O)c1ccc(F)cc1 (stereo not given)	-2	-11	-5	nt	-6	6	nt
SMILES	PRMT1 FP inh	ABHD5-PLIN5 inh	NOD2 RIPK2 PPI	TLR4 MyD88 comp	TLR9-MyD88 block	Exocytosis inh	PRMT1 confirm
COc1ccc(C(c2nnnn2C(C)(C)C)N2CCN(C/C=C/c3ccccc3)CC2)cc1 (stereo not given)	35*	-4	0	nt	nt	5	7
Cc1ccc(N/C=C2/Sc3ccccc3NC2=O)cc1	31*	0	-2	25	-5	-1	10
CCOC(=O)C1CCCN(C2CC(=O)N(c3ccc(C)c(C)c3)C2=O)C1 (stereo not given)	46*	-10	2	11	1	-1	4
CC1C(=O)N(Cc2cn(CCC3OCCCO3)nn2)CCS(=O)(=O)N1Cc1ccc(-c2ccc(F)nc2)cc1 (stereo not given)	55*	0	2	nt	2	1	-3
COc1cc(OC)cc(N2C(=O)CC(N3CCC(C(=O)N4CCCCC4)CC3)C2=O)c1 (stereo not given)	78*	6	5	nt	2	-3	2
CCCOc1ccc(CNC(=O)c2ccc3c(c2)N(CC)CCS3)cc1	28*	-8	-4	nt	13	4	5
CCOC(=O)c1sc2ncn(C(C)C(=O)OC)c(=O)c2c1C (stereo not given)	0	-4	-2	-3	10	0	nt
CCN(CC)CC(=O)Nc1c(C)cc(C)cc1C	nt	nt	nt	nt	nt	-1	nt
COC(=O)[C@]12C[C@H](CC(=O)NCCCN3CCCC3=O)C(=O)N(Cc3cccc4ccccc34)C1=C[C@H](C(C)C)O[C@@H]2C1CC1	2	nt	nt	nt	nt	nt	nt
CC(=O)c1cccc(N2C(=O)CC(N3CCN(S(=O)(=O)c4ccccc4F)CC3)C2=O)c1 (stereo not given)	2	-6	-3	nt	2	1	nt
COC(=O)c1ccc(N2CN=C(c3ccc(C)cc3)NC2=S)cc1	35*	-4	1	4	-6	4	-6
COC(=O)[C@]12C[C@H](CC(=O)N3CCCCC3)C(=O)N(Cc3ccccc3)C1=C[C@H](C1CCCC1)O[C@@H]2C	3	nt	nt	nt	nt	nt	nt
Cc1ccc(C)c(Cn2c(=O)n(CCC(=O)NCc3ccco3)c(=O)c3ccccc32)c1	-1	-3	-1	-1	-3	3	nt
Cc1ccc2cc(CN(Cc3ccc4c(c3)OCO4)Cc3nnnn3Cc3ccco3)c(=O)[nH]c2c1C	61*	0	5	0	-10	1	5
O=C1/C(=C/c2ccco2)CCC1C1CCCC1 (stereo not given)	2	3	-10	1	1	-8	nt
COc1ccc(CCNC(=O)CSc2ccc(NC(C)=O)cc2)cc1OC	25*	-9	-2	nt	2	6	31*
CCOC(=O)c1ccc(NC(=S)N2CCSC2c2c(F)cc(F)cc2F)cc1 (stereo not given)	89*	-20	10	-5	-8	0	-1
COc1cccc(NC(=O)CSC(N)=O)c1	63*	2	-4	-8	6	-2	87*
CCCOc1ccc(/C=C/c2[nH]c(=O)[nH]c(=O)c2[N+](=O)[O-])cc1OCC	0	10	-5	nt	4	0	nt
